The values that follow come from PubChem BioAssay (Tox21).

A number with no mark means an inactive call. Records with an inconclusive call do not appear. The source made the active and inactive calls. Unless noted, calls come from the whole dose curve; as a rule, active = well fitted curve in the direction sought with a large enough effect in the repeat runs; inconclusive = weak or mixed curves; inactive = no such curve, though single readings can be large; an effect the other way counts as inactive or inconclusive.

Assay [1] can be described thus: qHTS assay to identify small molecule agonists of the estrogen receptor alpha (ER-alpha) signaling pathway in the presence of an antagonist - cell viability counter screen (AID 1259386). For activity change, negative = cytotoxicity: series mostly up to about 92 µM.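 Note: cells exposed to compounds for 22 h at 37 °C before the viability read; nearly all actives have a fitted effect of over 30% in size.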 Note: potency is the fitted concentration of half-maximal effect. A digest of the protocol: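 Cells are starved of estrogens for 5 days in charcoal-stripped serum, seeded for 24hr and co-treated with ICI-182,780 (10.0nM final) and test compounds. After 22hr at 37C, viability is read as CellTiter-Fluor fluorescence.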
(In general: qHTS replaces the single test concentration by a dilution series.)

The nature of assay [2]: qHTS assay to identify small molecule antagonists of the TGF-beta/Smad signaling pathway - cell viability counter screen (AID 1346824). Note: nearly all actives have a fitted effect of over 50% in size. A digest of the protocol: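 SBE-bla HEK 293T cells, incubated overnight, then compound plus 0.25 ng/mL TGF-beta1 (stock added) for 5 hr at 37 C. Viability was read in the same wells by CellTiter-Glo luminescence after 30 min at room temperature.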

Assay [3] can be described thus: qHTS assay to identify small molecule agonists of the TGF-beta/Smad signaling pathway - cell viability counter screen (AID 1346829). Note: top concentration of the series differs between compounds; nearly all actives have a fitted effect of over 45% in size. A digest of the protocol: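 CellTiter-Glo luminescence readout; SBE-bla HEK 293T cells, overnight plating, compound 5 hr at 37 C/5% CO2, then bla substrate 2 hr RT, then CellTiter-Glo 30 min RT.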
The nature of assay [4]: qHTS assay to identify small molecule agonists of the TGF-beta/Smad signaling pathway (AID 1346859; active = well fitted activation curve with a large enough effect in the signal ratio in the repeat runs, not every such curve was filed as active; the % refers to the signal ratio; note: series mostly up to about 77 µM). A digest of the protocol:
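HEK 293T cells stably carrying a beta-lactamase reporter driven by the Smad binding element were seeded overnight, exposed to DMSO-dissolved compounds for 5 hr at 37 C, 5% CO2, then loaded with FRET substrate for 2 hr at room temperature.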

Assay [5] concerns the target Thyrotropin-releasing hormone receptor (Homo sapiens) (UniProt P34981). Kind of assay: qHTS assay to identify small molecule antagonists of the thyrotropin-releasing hormone receptor (TRHR) signaling pathway (AID 1346877; active = well fitted inhibition curve with a large enough effect in the repeat runs, not every such curve was filed as active; note: series mostly up to about 51 µM). A digest of the protocol:
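Cells (TRHR-HEK293) are plated and kept 18 h at 37 °C/5% CO2. A calcium-sensitive dye is added for 2 h, compound follows for 5 min at room temperature, and TRH is then given at 1 nM final.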

The target is the same in assay [6]. Kind of assay: qHTS assay to identify small molecule agonists of the thyrotropin-releasing hormone receptor (TRHR) signaling pathway (AID 1346891; calls by dose curve; note: series mostly up to about 58 µM). A digest of the protocol:
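TRHR-expressing HEK293 cells were plated 18 h at 37 °C/5% CO2, loaded with calcium dye 2 h at 37 °C, then given compound in DMSO; fluorescence was read kinetically for 3 min at 1 s intervals.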

A short description of assay [7]: Human pregnane X receptor (PXR) small molecule agonists, qHTS cell viability counter screen (AID 1346977). Note: nearly all actives have a fitted effect of over 50% in size. Note: potency is the fitted concentration of half-maximal effect. A digest of the protocol: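 PXR-Luc HepG2 cells in medium with 5% charcoal-stripped FBS were pre-incubated 5hr, then exposed to compounds for 24hr at 37C. Viability was read in the same wells by CellTiter-Fluor fluorescence, reagent added after 23hr with a 1hr incubation.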

Assay [8] in a line: Caspase-3/7 induction in HepG2 cells by small molecules, qHTS assay (AID 1346978). Note: nearly all actives have a fitted effect of over 15% in size. The method, boiled down:
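Wild-type HepG2 cells, 2,000/well, settled 5 hr at 37 C and 5% CO2, then compound-treated for 17 hr; caspase-3/7 activity read by luminescent Caspase-Glo 3/7 after 30 min at room temperature.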

The nature of assay [9]: Caspase-3/7 induction in CHO-K1 cells by small molecules, qHTS cell viability counter screen (AID 1346979). Note: nearly all actives have a fitted effect of over 35% in size. Note: potency is the fitted concentration of half-maximal effect. A digest of the protocol: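 Wild-type CHO-K1 cells were seeded at 1,500 per well, rested 5hr at 37 C, then exposed to compounds in DMSO. After 16hr, CellTiter-Fluor reagent was added and fluorescence read 1hr later as the viability measure.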
Assay [10] in a line: Caspase-3/7 induction in CHO-K1 cells by small molecules, qHTS assay (AID 1346980). Note: nearly all actives have a fitted effect of over 15% in size. A digest of the protocol:
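Wild-type CHO-K1 cells exposed to compounds for 17hr at 37 C, 5% CO2. Caspase-3/7 activity then measured by Caspase-Glo 3/7 luminescence after 30min at room temperature.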

A short description of assay [11]: Caspase-3/7 induction in HepG2 cells by small molecules, qHTS cell viability counter screen (AID 1346981). For activity change, negative = cytotoxicity: series mostly up to about 92 µM. Note: nearly all actives have a fitted effect of over 30% in size. Note: potency is the fitted concentration of half-maximal effect. The method, boiled down: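 Steps: seed 2,000 HepG2 cells per well; incubate 5 hr at 37 C; pin-add compounds in DMSO; incubate 16 hr; add CellTiter-Fluor; after 1 hr at 37 C and 5% CO2, read fluorescence.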
The target of assay [12] is Nuclear receptor subfamily 1 group I member 2 (Homo sapiens) (UniProt O75469). Briefly: Human pregnane X receptor (PXR) small molecule agonists, qHTS assay (AID 1346982). Note: nearly all actives have a fitted effect of over 35% in size. Note: potency is the fitted concentration of half-maximal effect. The method, boiled down: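 Agonist mode qHTS: PXR-Luc HepG2 cells plated 5 hr before DMSO-dissolved compounds were pinned in, cultured 24 hr at 37 C, 5% CO2; ONE-Glo luminescence readout.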
For assay [13], the target named is Cytochrome P450 2D6 (Homo sapiens) (UniProt P10635). Kind of assay: Cytochrome P450 Family 2 Subfamily D Member 6 (CYP2D6) small molecule antagonists: luciferase reporter qHTS assay (AID 1671196). For activity change, negative = inhibition: series mostly up to about 120 µM. Note: nearly all actives have a fitted effect of over 50% in size. Note: potency is the fitted concentration of half-maximal effect. The method, boiled down:
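P450-Glo format: CYP2D6 converts a proluciferin substrate to luciferin in an NADPH-driven reaction lasting 1 h at room temperature. Light output, proportional to CYP2D6 activity, reflects interference by test chemicals.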
For orientation: A reporter such as luciferase makes a cellular process visible.

For assay [14], the target named is Nuclear receptor subfamily 1 group I member 2 (Rattus norvegicus) (UniProt Q9R1A7). Briefly: Rat pregnane X receptor (rPXR) activation by small molecules, qHTS assay (AID 1346983). Note: nearly all actives have a fitted effect of over 20% in size. The settings on record: rPXR luciferase reporter cells, One-Glo luminescence, 24 h; hits give high values. The method, boiled down:
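Cell-based rPXR activation assay: rPXR cells, 2,000 per well, rested 5hr at 37 C, then exposed to compounds in DMSO for 24 hr at 37 C. Luciferase activity read by One-Glo luminescence after 30 min at room temperature.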

Assay [15] addresses Progesterone receptor (Homo sapiens) (UniProt P06401). Kind of assay: qHTS assay to identify small molecule agonists of the progesterone receptor (PR) signaling pathway (AID 1346784; calls by dose curve; note: nearly all actives have a fitted effect of over 30% in size; note: potency is the fitted concentration of half-maximal effect). The method, boiled down:
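PR-UAS-bla HEK 293T cells carrying a UAS-driven beta-lactamase reporter were seeded in medium with 2% charcoal-stripped FBS, preincubated 6 hr at 37C, then exposed to compounds in DMSO for 16 hr; agonism was read by LiveBLAzer B/G FRET fluorescence.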

Assay [16] has the same target. Kind of assay: qHTS assay to identify small molecule antagonists of the progesterone receptor (PR) signaling pathway (AID 1346795; active = well fitted inhibition curve with a large enough effect in the signal ratio in the repeat runs, not every such curve was filed as active; the % refers to the signal ratio; note: potency is the fitted concentration of half-maximal effect). A digest of the protocol:
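PR-UAS-bla HEK293T cells carrying a UAS-driven beta-lactamase reporter were plated in medium with 2% charcoal-stripped FBS and rested 6 hr at 37C. Compounds were added with 1 nM R5020 (final) for 16 hr, then FRET substrate loaded 2 hr at room temperature.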

Assay [17] is described as follows: qHTS assay to identify small molecule antagonists of the progesterone receptor (PR) signaling pathway - cell viability counter screen (AID 1346798). Note: series mostly up to about 92 µM; nearly all actives have a fitted effect of over 50% in size. The method, boiled down: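 PR-UAS-bla HEK293T cells in medium with 2% charcoal-stripped FBS were treated with compounds plus R5020 for 16 hr at 37C. Cell viability was then read by CellTiter-Glo luminescence after 30 min at room temperature in the same wells.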

Assay [18] in a line: qHTS assay to identify small molecule agonists of the progesterone receptor (PR) signaling pathway - cell viability counter screen (AID 1346799; calls by dose curve; note: nearly all actives have a fitted effect of over 45% in size). A digest of the protocol: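 PR-UAS-bla HEK293T cells, 3,000 per well in medium with 2% charcoal-stripped FBS, were preincubated 6 hr at 37C, then exposed to compounds for 16 hr; viability was read as CellTiter-Glo luminescence after 30 min at room temperature.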

In assay [19] the target is Nuclear receptor subfamily 1 group I member 2 (Homo sapiens) (UniProt O75469). Briefly: Human pregnane X receptor (PXR) activation by small molecules, qHTS assay (AID 1346985). Note: nearly all actives have a fitted effect of over 40% in size. The method, boiled down:
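DPX-2 cells (HepG2 co-transfected with a PXR response element and a CYP3A4-promoter luciferase construct) were seeded at 2,000 per well, rested 5 hr at 37C, then exposed to DMSO-dissolved compounds for 24 hr. Activation was read as luciferase luminescence.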
% is set by controls: 0 for no effect and ±100 for the full control effect.

Progesterone receptor (Homo sapiens), sequence (P06401 whole entry, looked up): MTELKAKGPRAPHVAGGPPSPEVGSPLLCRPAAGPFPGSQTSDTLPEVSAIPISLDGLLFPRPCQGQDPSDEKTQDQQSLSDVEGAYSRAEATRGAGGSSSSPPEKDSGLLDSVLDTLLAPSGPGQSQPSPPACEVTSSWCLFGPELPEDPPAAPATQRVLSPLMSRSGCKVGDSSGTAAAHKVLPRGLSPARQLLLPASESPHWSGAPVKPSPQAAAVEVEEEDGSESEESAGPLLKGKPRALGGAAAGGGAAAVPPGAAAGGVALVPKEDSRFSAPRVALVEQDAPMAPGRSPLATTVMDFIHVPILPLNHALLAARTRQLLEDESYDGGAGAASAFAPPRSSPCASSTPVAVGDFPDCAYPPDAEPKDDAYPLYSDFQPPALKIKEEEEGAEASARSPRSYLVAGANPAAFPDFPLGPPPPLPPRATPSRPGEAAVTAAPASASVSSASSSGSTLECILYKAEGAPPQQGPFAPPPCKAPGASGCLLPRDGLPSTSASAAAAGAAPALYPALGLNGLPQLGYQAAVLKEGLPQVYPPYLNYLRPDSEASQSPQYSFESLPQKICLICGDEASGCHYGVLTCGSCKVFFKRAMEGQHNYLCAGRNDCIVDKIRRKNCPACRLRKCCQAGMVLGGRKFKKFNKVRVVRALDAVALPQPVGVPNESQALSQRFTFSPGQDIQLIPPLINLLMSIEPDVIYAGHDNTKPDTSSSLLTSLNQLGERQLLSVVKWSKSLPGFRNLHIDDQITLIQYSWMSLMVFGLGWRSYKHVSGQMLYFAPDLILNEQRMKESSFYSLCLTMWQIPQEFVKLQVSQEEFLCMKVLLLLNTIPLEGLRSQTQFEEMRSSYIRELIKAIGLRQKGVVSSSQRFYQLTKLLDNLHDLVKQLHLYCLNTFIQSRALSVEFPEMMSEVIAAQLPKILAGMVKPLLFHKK
Nuclear receptor subfamily 1 group I member 2 (Homo sapiens), sequence (O75469 whole entry, looked up): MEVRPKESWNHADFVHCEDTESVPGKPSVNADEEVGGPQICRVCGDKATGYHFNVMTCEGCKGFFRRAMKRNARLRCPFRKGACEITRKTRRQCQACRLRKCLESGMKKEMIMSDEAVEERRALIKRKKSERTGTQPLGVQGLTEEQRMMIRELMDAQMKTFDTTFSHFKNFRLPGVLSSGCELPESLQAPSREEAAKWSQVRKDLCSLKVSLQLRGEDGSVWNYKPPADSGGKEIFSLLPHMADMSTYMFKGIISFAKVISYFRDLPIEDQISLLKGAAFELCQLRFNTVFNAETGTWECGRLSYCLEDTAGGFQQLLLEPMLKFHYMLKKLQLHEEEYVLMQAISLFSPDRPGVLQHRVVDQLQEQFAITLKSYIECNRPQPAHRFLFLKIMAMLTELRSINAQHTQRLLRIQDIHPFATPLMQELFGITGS
Cytochrome P450 2D6 (Homo sapiens), sequence (P10635 whole entry, looked up): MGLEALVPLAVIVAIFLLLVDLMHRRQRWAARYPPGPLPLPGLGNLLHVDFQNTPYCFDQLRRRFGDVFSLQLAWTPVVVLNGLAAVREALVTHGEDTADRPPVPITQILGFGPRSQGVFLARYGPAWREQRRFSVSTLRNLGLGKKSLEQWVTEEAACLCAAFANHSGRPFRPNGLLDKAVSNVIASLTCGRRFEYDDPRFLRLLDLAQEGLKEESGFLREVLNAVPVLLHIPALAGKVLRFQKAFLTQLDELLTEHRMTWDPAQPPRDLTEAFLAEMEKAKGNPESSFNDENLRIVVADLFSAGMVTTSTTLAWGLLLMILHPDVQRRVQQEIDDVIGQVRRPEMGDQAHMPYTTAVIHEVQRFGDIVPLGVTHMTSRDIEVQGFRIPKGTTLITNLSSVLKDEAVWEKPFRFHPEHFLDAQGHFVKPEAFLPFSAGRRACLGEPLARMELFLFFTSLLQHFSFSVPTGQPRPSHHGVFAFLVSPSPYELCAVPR
Thyrotropin-releasing hormone receptor (Homo sapiens), sequence (P34981 whole entry, looked up): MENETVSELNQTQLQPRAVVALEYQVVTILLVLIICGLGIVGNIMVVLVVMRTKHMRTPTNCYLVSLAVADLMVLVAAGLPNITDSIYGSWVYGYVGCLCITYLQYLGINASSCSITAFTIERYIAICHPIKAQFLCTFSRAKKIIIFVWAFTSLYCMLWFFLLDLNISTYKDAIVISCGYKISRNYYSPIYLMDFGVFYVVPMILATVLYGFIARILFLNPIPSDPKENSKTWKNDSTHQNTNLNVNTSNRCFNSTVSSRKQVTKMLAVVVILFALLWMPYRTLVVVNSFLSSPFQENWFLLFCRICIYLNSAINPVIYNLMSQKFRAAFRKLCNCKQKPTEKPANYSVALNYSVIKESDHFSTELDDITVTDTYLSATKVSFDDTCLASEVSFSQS
Nuclear receptor subfamily 1 group I member 2 (Rattus norvegicus), sequence (Q9R1A7 whole entry, looked up): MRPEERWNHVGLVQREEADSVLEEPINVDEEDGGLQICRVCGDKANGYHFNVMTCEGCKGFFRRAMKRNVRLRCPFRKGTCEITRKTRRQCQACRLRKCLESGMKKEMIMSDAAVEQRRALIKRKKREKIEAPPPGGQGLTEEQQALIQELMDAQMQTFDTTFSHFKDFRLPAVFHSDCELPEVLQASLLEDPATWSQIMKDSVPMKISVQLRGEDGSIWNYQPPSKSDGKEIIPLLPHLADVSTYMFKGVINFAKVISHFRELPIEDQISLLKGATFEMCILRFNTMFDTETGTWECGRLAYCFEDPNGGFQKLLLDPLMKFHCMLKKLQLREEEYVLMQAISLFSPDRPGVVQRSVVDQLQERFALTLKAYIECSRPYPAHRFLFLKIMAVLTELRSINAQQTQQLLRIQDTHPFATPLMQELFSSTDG

In the case of `O=C(O)O`, the activity change, negative = cytotoxicity in assay [1] was 1.41% [at 8.39 µM]; in assay [3], 8.74% [at 6.97 µM]; in [7], 1.04% [at 8.39 µM]; in [9], 0.8% [at 8.39 µM]; in assay [11], -0.291% [at 8.39 µM]. Also, the viability change, negative = cytotoxic in assay [2] was 7.39% [at 6.97 µM]. Besides, the activation in [4] is 4.78% [at 6.97 µM]; in [6], -0.122% [at 5.23 µM]; in assay [12], 4.39% [at 8.39 µM]. For the same molecule, in assay [5], the activity, negative = inhibition was 1.6% [at 4.65 µM]. The caspase activation in assay [8] was 0.0124% [at 8.39 µM]. The caspase-3/7 activation in assay [10] was 0.298% [at 8.39 µM]. Further, the activity change, negative = inhibition in assay [13] was -1.63% [at 10.5 µM].

As to `O=C1CCc2ccc(OCCCCN3CCN(c4cccc(Cl)c4Cl)CC3)cc2N1`, the Potency in assay [1] was 29.8 µM (active); in assay [7] it was 16.8 µM (active); in assay [9] it was 21.1 µM (active); in assay [11] it was 23.7 µM (active). The Potency entry in assay [5], in assay [8] and in assay [10] was “inactive” each time. Moreover, the result in [6] was inactive. Moreover, the max activation in assay [14] is -4.05%.

For `Nc1cc(Cl)c(O)c(Cl)c1`, the Potency entry in assay [15], in [16], in assay [17], in [18], in assay [2] and in [3] was “inactive” each time. For the same molecule, the Potency entry in assay [8], in assay [10] and in [11] was “inactive” each time. The Potency in assay [13] was 15.9 µM (active).

In the case of `C#C[C@]1(OC(C)=O)CC[C@H]2[C@@H]3CCC4=C[C@@H](OC(C)=O)CC[C@@H]4[C@H]3CC[C@@]21C`, the Potency in assay [15] is 0.0237 µM (active); in assay [9], 33.5 µM (active); in assay [12], 29.8 µM (active). Further, the Potency result in assay [2], in assay [3], in assay [4], in assay [8], in assay [10] and in assay [11] was “inactive” throughout. The Potency entry in assay [13] was “inactive”. In addition, in [14], the max activation is 3.89%.

On to `CC[C@H](C)COC(=O)/C=C/c1ccc(N=Cc2ccc(OC)cc2)cc1`, for which the Potency entry in assay [15], in assay [17], in assay [18], in assay [2], in assay [3] and in assay [4] was “inactive” throughout. Further, the Potency result in [8], in [10] and in [11] was “inactive” each time. The Potency in assay [16] was 30.6 µM (active); in assay [9] it was 61 µM (active); in [12], 30.6 µM (active); in assay [13], 70.9 µM (active).

Take `CCC(CC)(CC(=O)Nc1cccc(/C=C/c2nc(C3CCC3)cs2)c1)C(=O)O`: the Potency entry in assay [1], in [17], in [2], in assay [4], in [5] and in assay [7] was “inactive” in each case. Also, the Potency entry in [8], in [10], in assay [11] and in assay [13] was “inactive” in each case. For the same molecule, in [6], the molecule was classed as inactive. The Potency in [12] was 23.7 µM (active).

Consider `Cc1ccc(O)c(O)c1`, for which the Potency was 42 µM (active) in [16], 52.9 µM (active) in assay [9] and 59.4 µM (active) in [12]. In addition, the Potency result in assay [2], in assay [3], in assay [4], in [5], in assay [10] and in assay [13] was “inactive” in each case. In assay [6], the outcome was inactive.

For the molecule `COC1=C(OC)C(=O)C(CCCCCCCCCCO)=C(C)C1=O`, the Potency result in [15], in assay [2], in [3], in assay [4], in assay [5] and in assay [7] was “inactive” in each case. The Potency entry in [8], in [10], in [11], in [12] and in assay [19] was “inactive” each time. Also, in assay [6], the call was inactive. Besides, the Potency in assay [9] was 23.7 µM (active); in assay [13], 34.7 µM (active). Also, the max activation in [14] was 4.16%.

In the case of `CCN1C(=O)c2ccccc2C1Nc1ccc(OCCN2CCCCC2)cc1` (centres undefined), the Potency result in [16], in assay [17], in assay [2], in [3], in assay [4] and in assay [5] was “inactive” throughout. Besides, the Potency entry in assay [8], in assay [9], in [10] and in assay [11] was “inactive” each time. For the same molecule, in [6], the molecule was classed as inactive.

In the case of `c1ccc(C(O[C@@H]2CCCN(CCc3ccc4c(c3)OCO4)C2)c2ccccc2)cc1`, the Potency result in assay [15], in assay [17], in [2], in [3], in [4] and in assay [5] was “inactive” each time. Also, the Potency result in assay [8] and in assay [12] was “inactive” throughout. For the same molecule, the molecule was called inactive in assay [6]. The Potency in assay [7] is 61.1 µM (active); in assay [13], 2.52 µM (active).

`FC(F)(F)c1cccc(Cl)c1`: the Potency entry in assay [1], in assay [18], in assay [2], in [7], in assay [9] and in [10] was “inactive” each time. In addition, the Potency entry in [11], in assay [12] and in assay [13] was “inactive” each time.
